Target: Glucose transporter (Leishmania mexicana) (UniProt O61059)
Assay: ST_JUDE_LEISH: Cytotoxicity at 2uM final concentration against transgenic Leishmania Mexicana promastigotes LmGT2 that are glucose transport deficient and complemented with the L. Mexicana glucose transporter 2. Activity is measured by DNA content using SYBR green in vitro
Assay type: functional

| Compound | inhibition [%] |
| --- | --- |
| CCCc1cc(NC2CCN(C)CC2)nc(Nc2ccc(F)cc2)n1 | 5.22 |
| CN1CCN(CC2(Nc3nccc(NCCc4cn(C)c5ccccc45)n3)CCCCC2)CC1 | -1.09 |
| COc1ccc(C(C(=O)NC2CCN(C[C@H](O)c3ccnc4ccc(OC)cc34)CC2)N2CCc3ccccc3C2)cc1 (some centres undefined) | 2.69 |
| Cc1cc(=O)c(-c2ccc(Oc3cccc(Cl)c3)cc2)c(C)[nH]1 | 2.24 |
| CCCNC(=O)Nc1cc2cc(-c3cccc(CN4CCCCC4)c3)ccc2n2c(C)nnc12 | 0.91 |
| COc1ccc2ncc(F)c(CCN3C[C@H](CNCc4cc(C#N)c5c(c4)OCCO5)[C@H](O)C3)c2n1 | 1.91 |
| CCCCCCN1CCC(NCc2cccc3ccccc23)CC1 | 13.7 |
| Cn1c(N)cc(-c2cccc(I)c2)c2c(=O)nc(N)nc1-2 | 2.89 |
| CN(C)CCN(C)Cc1cccc(-c2ccc3c(Nc4cc(O)c(Cl)cc4F)ccnc3c2)c1 | -2.95 |
| Oc1ccc(CCNc2nc(NCCCOc3ccccc3-c3cccc(C(F)(F)F)c3)nc(N3CCNCC3)n2)cc1 | 5.07 |
| Cc1ccc(Cn2ncc(N3CCC(N)CC3)c(Cl)c2=O)cc1NC(=O)Nc1ccc(-c2ccccc2)cc1 | 11.9 |
| CCCC(CNCc1cccc(I)c1)CNc1cc(=O)c2ccccc2[nH]1 (centres undefined) | 2.67 |
| CCn1c(-c2nonc2N)nc2c(-c3ccccc3)ncc(OCCCCNCCc3ncc[nH]3)c21 | -0.64 |
| N#Cc1ccc(Sc2nnc(-c3ccccc3Cl)n2CC2CCCCC2)cc1[N+](=O)[O-] | 0.82 |
| Clc1ccccc1/C=C/c1cncnc1Nc1ccc2[nH]c(Cc3ccccc3)nc2c1 | 1.23 |
| CCCCCCCCCCNCC(O)c1ccc(O)c(C(=O)OC)c1 (centres undefined) | 0.52 |
| CCc1cn(CCOC)c2ccc(C(=O)N[C@@H](Cc3ccccc3)[C@H](O)CNC(C)(C)CCCC(C)C)cc12 | 1.51 |
| COc1ccc(CN(C)CCCc2ccc(NC(=O)c3cccc4c(O)c5ccccc5nc34)cc2)cc1OC | 1.93 |
| O=C(Nc1cccc(-c2nc3ccccc3s2)c1)c1ccccc1[N+](=O)[O-] | -0.15 |
| O=C(NCCNc1ccnc(Nc2ccc(F)cc2)n1)c1cc2ccccc2s1 | 0.69 |
| Cc1ccc(CN2CCN(c3cc4c(cc3Cl)CCN4C(=O)Cc3ccc(Cl)c(NC(=O)Nc4cccc(C#N)c4)c3)CC2)cc1 | -0.62 |
| N#Cc1cccc(C(=O)Nc2cccc(-c3ccc(CN4CCCC4)cc3)c2)c1 | 2.89 |
| COc1ccc(CNC2CCN(C)CC2)cc1-c1cccc(S(=O)(=O)NCc2ccccc2)c1 | 0.24 |
| COc1ccc(-n2nc(C)c3c2NC(=O)CC3c2ccccc2OCc2ccc(F)cc2)cc1 (centres undefined) | 5.62 |
